# Bioassay records from PubChem.
# An excerpt weighted towards active compounds, which were near 5% of everything screened.
# Caspase-1 inhib = blocks human caspase-1 allosterically or competitively; Caspase-1 enzyme, Ac-WEHD-AFC fluorogenic rate; Potency, µM (highest dose often 57.5 µM), for inactives: at the highest dose activity change, negative = inhibition, hits mostly inhibitors; actives 0.03% (n = 75,000); AID 900;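 note: plate controls were vehicle for no effect and no substrate for full effect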
# TSHR agonist = activates the human thyroid stimulating hormone receptor; P16473; actives 0.48% (n = 73,000); HEK293-CNG-TSHR cells (CNG channel as cAMP sensor), membrane potential dye, cAMP; Potency, µM (highest dose often 57.1 µM), without a hit: top-dose activation, hits mostly activators; active = well fitted activation curve with a large enough effect in the main read-out, with a control signal flat, not every such curve was filed as active; inconclusive = small, poorly fitted or top-dose-only effect, or a change in a side signal; inactive = no such curve, though single readings can be large or run the other way; % of control where 0% means no effect;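 note: the control signal comes from parental cells without the receptor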
#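 cAMP rise detected as CNG-channel membrane depolarization by fluorescent dye (emission 590 nm), 30 min after compound, following 60 min dye loading containing 100 uM RO 20-1724 at room temperature. Cells: TSHR/CNG HEK 293, with parental CNG HEK 293 as control.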
# Casp7 inh = caspase-7 (human) inhibition, allosteric or competitive; P55210; recombinant caspase-7, Ac-DEVD-AFC fluorescence rate; Potency, µM (top dose mostly 57.5 µM), for inactives: at the top dose activity change, negative = inhibition, most hits filed as inhibitors; actives 0.02% (n = 75,000); active = well fitted inhibition curve with a large enough effect in the main read-out, with a control signal flat, not every such curve was filed as active; inconclusive = small, poorly fitted or top-dose-only effect, or a change in a side signal; note: % of control where 0% means no effect
# CRE Fsk mod = modulators of forskolin-stimulated CRE signaling in CHO cells | Potency, µM (top dose mostly 38.2 µM), for inactives: at the highest dose activity change, negative = inhibition, actives largely listed as activators | actives 2.5% (n = 71,000) | CHO CRE-bla reporter (cAMP response element driving beta-lactamase), forskolin EC10, beta-lactamase ratio | AID 662; active = well fitted activation curve with a large enough effect in the signal ratio, with a control signal flat, not every such curve was filed as active; inconclusive = small, poorly fitted or top-dose-only effect, or effect the other way, or a change in a side signal; the % refers to the signal ratio; note: % of control where 0% means no effect
#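 CRE-bla CHO cells stimulated with EC10 NKH 477 (water-soluble forskolin) and compound titrations, 3 h at 37C; beta-lactamase read with CCF4 after 2 h at room temperature. Activity from 460/530 nm emission ratio, AC50 values for positive or negative modulation.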
# HEK293 cAMP cs = raises cAMP in parental HEK293 cells, TSHR agonist counter-screen | parental HEK293 CNG cAMP sensor, membrane potential fluorescence | Potency, µM (top dose mostly 57.1 µM), inactives show at the top dose activation, actives largely listed as activators | actives 2.5% (n = 73,000); note: % of control where 0% means no effect; nearly all actives have a fitted effect of over 55% in size
#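 Parental HEK 293 cells stably expressing a cAMP-gated CNG channel were loaded with membrane potential dye containing 100 uM RO 20-1724 for 60 min. Compound added for 30 min; depolarization read as fluorescence intensity at 590 nm.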
# USP2a inh = inhibitors of human ubiquitin-specific protease USP2a | AID 927 | O75604 | actives 0.1% (n = 60,000) | Potency, µM (doses to about 38.3 µM), for inactives: at the top dose activity change, negative = inhibition, usual class: inhibitors | USP2a enzymatic assay, qHTS inhibition; note: nearly all actives have a fitted effect of over 60% in size
# Target sequence (O75604 whole entry, looked up): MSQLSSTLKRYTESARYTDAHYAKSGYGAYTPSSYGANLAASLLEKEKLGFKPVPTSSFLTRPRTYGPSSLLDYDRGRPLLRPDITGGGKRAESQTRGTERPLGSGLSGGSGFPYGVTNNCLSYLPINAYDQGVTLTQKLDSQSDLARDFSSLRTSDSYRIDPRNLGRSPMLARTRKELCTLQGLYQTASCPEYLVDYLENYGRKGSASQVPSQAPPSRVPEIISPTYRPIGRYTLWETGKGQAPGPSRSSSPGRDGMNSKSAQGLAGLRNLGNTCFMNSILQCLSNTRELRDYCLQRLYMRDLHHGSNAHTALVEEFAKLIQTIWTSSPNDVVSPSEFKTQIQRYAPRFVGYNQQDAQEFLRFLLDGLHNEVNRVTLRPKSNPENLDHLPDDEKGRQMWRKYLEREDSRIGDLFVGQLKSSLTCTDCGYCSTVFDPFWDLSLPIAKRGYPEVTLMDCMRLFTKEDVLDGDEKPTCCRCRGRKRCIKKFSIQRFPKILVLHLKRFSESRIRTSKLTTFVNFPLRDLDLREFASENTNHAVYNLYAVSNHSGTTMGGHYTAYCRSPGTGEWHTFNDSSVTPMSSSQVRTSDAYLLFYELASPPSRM
#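 20 nM USP2 core + cpd, 30 min RT; add 20 nM Ub-PLA2/20 uM NBD C6-HPC; read Ex460/Em535 at 0 h and 2.5 h. Normalized to NEM; qHTS curve fit/classification.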
# An asterisk follows results filed as active; ? = inconclusive; / = no result shown; ! = not active in a repeat; [ ] = remark or other dose. Unless noted, calls come from the whole dose curve; as a rule, active = well fitted curve in the direction sought with a large enough effect; inconclusive = small, poorly fitted or top-dose-only effect, or another doubt; inactive = no such curve, though single readings can be large; an effect the other way counts as inactive or inconclusive. Potency is the fitted concentration of half-maximal effect.
SMILES,Caspase-1 inhib,TSHR agonist,Casp7 inh,CRE Fsk mod,HEK293 cAMP cs,USP2a inh
O=C1C2C3C=CC(C3)C2C(=O)N1Cc1ccccc1 (stereo unspecified),-2%,?,-2%,1µM*,?,4%
COCCCN1C(=O)c2[nH]nc(-c3cc(C)cc(C)c3O)c2C1c1ccc(O)c(OC)c1 (stereo unspecified),-2%,?,0%,10µM*,?,41%
Cc1cc(C)c2c(=O)[nH]c(SCC(=O)N3CCCCC3)nc2n1,0%,13%[11.4 µM],-1%,2.5µM*,10%[11.4 µM],1%[7.66 µM]
CC(C)OC(=O)CSc1nc2cccnc2n1C1CCCCC1,-5%,?,4%,?,16µM*,-3%
COc1ccc(C2=C(N)c3ccccc3C2=O)cc1,-1%,?,-1%,-3%,?,-7%
CN(C)C(=O)c1ccc(-c2nc(NCc3cccs3)c3ccccc3n2)cc1,-2%,?,-1%,?,?,35%
CCCc1nc(N)c(C#N)c(-c2cccnc2)c1CC,-3%,11%,0%,13µM*,15%,/
CCOC(=O)c1ccc(N2C(=O)c3n[nH]c(C)c3C2c2ccc(O)cc2)cc1 (stereo unspecified),0%,29%,2%,-4%,3%,17%
Cc1cc(C)n2c(Br)c(CSc3nc4ccccc4o3)nc2n1,-2%,/,-2%,6.3µM*,40%,25%
C=CC(C1=CC(=O)C(OC)=CC1=O)c1ccccc1 (stereo unspecified),-2%,/,-2%,/,/,?
N#CCC(=O)Nc1sc2c(c1C(N)=O)CCCC2,-5%,?,-3%,13µM*,-55%,/
C/C=C/Cn1c(N(C)Cc2ccccc2)nc2c1c(=O)[nH]c(=O)n2C,-1%,10%,0%,10µM*,5%,/
N#Cc1c(-c2ccco2)cc(-c2ccc(F)cc2)nc1N,/,?,?,13µM*,?,33%
COc1ccccc1N1CCN(C(c2ccc(C)cc2)c2nnnn2C(C)C)CC1 (stereo unspecified),-4%,?,0%,-4%,16µM*,130%
CC1CC(N(C(=O)c2ccco2)c2ccccc2)c2ccccc2N1 (stereo unspecified),-2%,13µM*,-1%,5%,27%,15%
COC(=O)N1CCC2(CC1)CN(C(c1ccccc1)c1ccccc1)C2,-1%,19%,-1%,-13%,30%,-3%
Cn1c(=O)[nH]c(=O)c2c1nc(Br)n2CCCSc1nc2ccccc2o1,-6%,?,-2%,10µM*,?,33%
COc1ccc(Cn2nnnc2CN(Cc2cc3cc(C)ccc3[nH]c2=O)C2CCCC2)cc1,-2%,?,-18%,3%,25µM*,31%
COCCn1c(C(=O)N2CCCC2)cc2c1C[C@H]1CN(C(=O)c3ccccc3)[C@@](Cc3ccc(F)cc3)(C(=O)OC)[C@@H]21,-1%,?,-2%,-15%,13µM*,/
CCNc1nc(NCc2ccccc2)nc(Oc2ccc(=O)[nH]n2)n1,1%,102%,1%,?,-3%,12%
CSCCC(Nc1ncnc2ccc(Br)cc12)C(=O)O (stereo unspecified),-1%,?,2%,-6%,2µM*,-3%
Cn1c(=O)n(C)c2cc(NC(=O)c3cc4ccccc4o3)ccc21,-1%,-8%,0%,10µM*,0%,19%
COc1ccccc1N1CCN(C(=O)c2cc3c(=O)n(C)c4ccccc4c3n2C)CC1,-1%,6%,-2%,2µM*,-1%,/
Cc1cccc(Cn2c(SCC(=O)Nc3ccccc3)nc3c2c(=O)[nH]c(=O)n3C)c1,-6%,1%[11.4 µM],-2%,?,-6%,/
Cn1c(C(=O)NCCCN2CCCC2=O)cc2c(=O)n3ccccc3nc21,/,3%,?,5µM*,-1%,2%
SMILES,Caspase-1 inhib,TSHR agonist,Casp7 inh,CRE Fsk mod,HEK293 cAMP cs,USP2a inh
C=C(C)C(O)/C=C/c1cccc(OC)c1 (stereo unspecified),-2%[11.5 µM],6%[11.4 µM],-4%[11.5 µM],/,2%[11.4 µM],/
COC(=O)[C@@]1(Cc2ccc(F)cc2)[C@H]2c3cc(C(=O)N(C)C)n(Cc4ccc(OC)c(OC)c4)c3C[C@H]2CN1C(=O)c1ccccc1,-3%,?,-9%,?,16µM*,/
Cc1nc2ccccc2c(=O)n1/N=C/c1cn(-c2ccccc2)nc1-c1cccs1,-2%,24%,-2%,2.5µM*,23%,19%
COc1cc(/C=C/c2ccccc2)oc(=O)c1,-2%,14%,-1%,15%,26%,/
CCOC(=O)c1[nH]c2ccccc2c1NC(=O)C1CCCCC1,1%,-2%[11.4 µM],0%,-6%,22%,4%
CN1CCN(C(=O)c2cc(-c3ccc(O)cc3)on2)CC1,-1%,9%,0%,-8%,-2%,/
CC(C)Nc1oc(-c2cccc3ccccc23)nc1C#N,/,-5%,?,13µM*,-15%,-6%
Cn1c(C(=O)Nc2ccc3c(c2)OCCO3)cc2c(=O)n(C)c3ccccc3c21,-6%,6%,-3%,0.4µM*,0%,/
N=C(N)SCCCN,-3%[11.5 µM],6%[11.4 µM],3%[11.5 µM],-7%[7.6 µM],-3%[11.4 µM],/
CSCC[C@H](NC(=O)CCn1nnc2ccccc2c1=O)C(=O)O,1%,1%,-1%,-29%,4%,-5%
COc1cc(/C=C(\C#N)C(N)=O)cc(CSc2nc3ccccc3s2)c1O,-4%,10%,-7%,25µM*,1%,/
COc1ccc(-n2nc(C(=O)Nc3ccc4c(c3)OCO4)c3c4ccccc4n(C)c3c2=O)cc1,-1%,?,-1%,2%,16µM*,25%
c1coc(-c2nnc(SCc3cn4ccccc4n3)o2)c1,3%,1%,-2%,10µM*,5%,7%
Cc1cccc(-c2nnc(SCc3nc4ccccc4[nH]3)n2Cc2ccco2)c1,-6%,?,-3%,2.5µM*,13µM*,46%
C[C@@H](N1CCOCC1)[C@@](O)(c1ccccc1)c1ccccn1,-2%[11.5 µM],2%[11.4 µM],-3%[11.5 µM],-6%[7.6 µM],2%[11.4 µM],/
CCOC(=O)c1c(-c2ccccc2)oc2ccc(O)c(CN3CCOCC3)c12,-2%,?,-3%,22%,?,-3%
CCOC(=O)C1=C(C)NC(=O)NC1c1ccc(F)cc1 (stereo unspecified),-1%,6%,-3%,4%,9%,/
COc1cccc(Nc2ncc3ncc(=O)n(Cc4cccs4)c3n2)c1,/,?,?,?,16µM*,176%
O=C(OCC1OC(OC(=O)c2cc(O)c(O)c(OC(=O)c3cc(O)c(O)c(O)c3)c2)[C@@H](OC(=O)c2cc(O)c(O)c(OC(=O)c3cc(O)c(O)c(O)c3)c2)C(OC(=O)c2cc(O)c(O)c(OC(=O)c3cc(O)c(O)c(O)c3)c2)C1OC(=O)c1cc(O)c(O)c(OC(=O)c2cc(O)c(O)c(O)c2)c1)c1cc(O)c(O)c(OC(=O)c2cc(O)c(O)c(O)c2)c1 (stereo partly specified),?,/,?,/,/,1µM*
Cc1c(Cl)c(S(N)(=O)=O)cc2c1=NC=NS=2(=O)O,3%[11.5 µM],2%[11.4 µM],4%[11.5 µM],15%[7.6 µM],11%[11.4 µM],/
CCOC(=O)Cc1nnc(NC(=O)C(CC)Sc2nncn2C)s1 (stereo unspecified),-1%,4%,-3%,-6%,11%,/
